Measured values: PubChem BioAssay (Tox21)
Inconclusive results are not listed. Calls of active or inactive are those of the source. Calls come from the whole dose curve; as a rule, active = well fitted inhibition curve with a large enough effect in the repeat runs; inconclusive = weak or mixed curves; inactive = no such curve, though single readings can be large or run the other way.

What follows are compounds tested against Cytochrome P450 3A4 (Homo sapiens) (UniProt P08684) (assay: Cytochrome P450 Family 3 Subfamily A Member 4 (CYP3A4) small molecule antagonists: luciferase reporter qHTS assay (AID 1671201; note: nearly all actives have a fitted effect of over 50% in size)). Details: P450-Glo CYP3A4 enzyme, luciferin luminescence, 1 h; series mostly up to 115 µM; activity change, negative = inhibition: at the top concentration.
Procedure, shortened: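 P450-Glo CYP3A4 luminescent assay: compounds preincubated 10 min at room temperature with enzyme and proluciferin substrate, NADPH regeneration added, 1 h room-temperature reaction, stopped with luciferin detection reagent; luminescence read after 20 min. Ketoconazole positive control.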
% is set by controls: 0 for no effect and ±100 for the full control effect; potency is the fitted concentration of half-maximal effect.

Chain of Cytochrome P450 3A4 (Homo sapiens) (P08684 whole entry, looked up): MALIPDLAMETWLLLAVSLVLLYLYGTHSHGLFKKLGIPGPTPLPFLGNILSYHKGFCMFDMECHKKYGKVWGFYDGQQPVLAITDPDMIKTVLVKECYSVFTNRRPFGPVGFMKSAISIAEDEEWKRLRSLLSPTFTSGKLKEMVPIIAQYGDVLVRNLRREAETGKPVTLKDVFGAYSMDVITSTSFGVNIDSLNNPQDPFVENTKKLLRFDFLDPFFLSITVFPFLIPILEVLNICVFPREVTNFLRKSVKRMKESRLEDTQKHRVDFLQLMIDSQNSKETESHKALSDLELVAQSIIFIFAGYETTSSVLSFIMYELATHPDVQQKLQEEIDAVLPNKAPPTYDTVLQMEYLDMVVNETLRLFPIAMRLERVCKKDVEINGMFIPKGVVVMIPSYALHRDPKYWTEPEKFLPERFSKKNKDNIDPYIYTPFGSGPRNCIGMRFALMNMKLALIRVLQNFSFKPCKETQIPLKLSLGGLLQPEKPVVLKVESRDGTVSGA

Row | Compound | activity change, negative = inhibition | Potency
1 | Cc1cccc(C)c1C | -0.755% (inactive) | –
2 | N#CCCOCCC#N | 0.122% (inactive) | –
3 | NCc1cccc(C2CCN(C(=O)c3ccc(C#Cc4ccccc4F)o3)CC2)c1 | – | 5.64 µM (active)
4 | CC(C)C(=O)C(C)C | -0.303% (inactive) | –
5 | O=[N+]([O-])c1ccc(CO)cc1 | 4.95% (inactive) | –
6 | Clc1cccc(Cl)n1 | 29.7% (inactive) | –
7 | CSc1nnc(C(C)(C)C)c(=O)[nH]1 | 13.5% (inactive) | –
8 | C=C[Si](C)(C)Cl | 0.89% [at 10.5 µM] (inactive) | –
9 | CCCCCCCC/C=C\CCCCCCCC(=O)N(CCO)CCO | – | 15.8 µM (active)
10 | C1CCSC1 | 3.39% (inactive) | –
11 | O=C1CCCCCCCCCCCCCC1 | – | 35.6 µM (active)
12 | Nc1ccc(F)c([N+](=O)[O-])c1 | -18.1% (inactive) | –
13 | Cc1c[nH]c(=O)[nH]c1=O | 1.61% (inactive) | –
14 | O=C(c1ccccc1)c1ccc(Cl)cc1 | 208% (inactive) | –
15 | O=C1CCC/C=C\CCCCCCCCCC1 | – | 31.7 µM (active)
16 | Clc1ccc2c(Cl)ccnc2c1 | -1.04% (inactive) | –
17 | CC(C)c1ccc2sc3ccccc3c(=O)c2c1 | -13.7% (inactive) | –
18 | COc1c(Br)cc(Br)c(C)c1Br | 11.9% (inactive) | –
19 | CC(=O)CC(N)=O | 1.25% (inactive) | –

Row | Compound | activity change, negative = inhibition | Potency
20 | COCCC(=O)OC | 3.11% (inactive) | –
21 | CC(C)(c1ccc(Oc2ccc(N)cc2)cc1)c1ccc(Oc2ccc(N)cc2)cc1 | – | 2.52 µM (active)
22 | CCc1cccc(C)c1N(C(=O)C(=O)O)C(C)COC (stereo not drawn) | -9.59% (inactive) | –
23 | CCCCCN=C(N)N/N=C/c1c[nH]c2ccc(OC)cc12 | 31.5% [at 52.9 µM] (inactive) | –
24 | Oc1ccc(C2(c3ccc(O)c(C4CCCCC4)c3)CCCCC2)cc1C1CCCCC1 | – | 14.2 µM (active)
25 | COc1cccc(-c2ccc(/C=C\CN3CCCCCC3)cc2Cl)c1 | -24.1% (inactive) | –
26 | O=C1c2ccccc2C(=O)c2c(Cl)cccc21 | 32.1% [at 52.9 µM] (inactive) | –
27 | CC1CCC(C(C)(C)O)CC1 (stereo not drawn) | -3.05% (inactive) | –
28 | CCCC(C)C=O (stereo not drawn) | 4.94% (inactive) | –
29 | C=C(C)CCO | 1.22% (inactive) | –
30 | COc1cc(/C=C/C(=O)CC(=O)/C=C/c2ccc(O)c(OC)c2)ccc1O | – | 10.1 µM (active)
31 | CCCCCCCCCCCCS(=O)(=O)Cl | -1.36% [at 23.6 µM] (inactive) | –
32 | CCC(=O)OC/C=C(\C)CCC=C(C)C | 2.51% (inactive) | –
33 | CCC1(C)C(=O)N(Cl)C(=O)N1Cl (stereo not drawn) | -9.52% (inactive) | –
34 | Cc1ccc2n[nH]nc2c1 | 1.66% (inactive) | –
35 | O=C(Nc1ccc([N+](=O)[O-])cc1)Nc1ccc([N+](=O)[O-])cc1 (tested in a mixture with another compound) | 28.9% [at 52.9 µM] (inactive) | –
36 | C=CC(C)(C)O | -0.697% (inactive) | –
37 | N#Cc1nc(Cl)c(Cl)c(Cl)c1Cl | -0.0681% (inactive) | –
38 | [Cl][Sc]([Cl])[Cl] | 4.5% (inactive) | –
